Among all 5,500 compounds or so, about 2,000 (36%) were called active. Inconclusive results (about 18%) are left out. The list shows a part of the results. Unmarked numbers belong to inactive results. Rule as the data show it: active = normalized growth mostly below about 0.91 (no sharp cut-off); inconclusive = no clear call, values can overlap the other calls; inactive = mostly above about 0.92.
Assay: chemical genetic growth profiling, strain panel (AID 1159580);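 also: tested at 20 µM; growth read once vehicle control cultures reached saturation at 30 °C; 1 = growth at the plate median or of vehicle wells; lower values mean less growth of the strain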
Conditions: S. cerevisiae deletion strains, growth OD

CC1(C)CCC2(C(=O)O)CCC3(C)C(=CCC4C5(C)CCC(O)C(C)(C)C5C(O)CC43C)C2C1 (stereo not given)
normalized growth (locus YAL021C, strain ccr4, hits give low values): 1
normalized growth (locus YAL026C, strain drs2, hits give low values): 1.04
normalized growth (locus YAL030W, strain snc1, hits give low values): 1.03
normalized growth (locus YBL061C, strain skt5, hits give low values): 1.03
normalized growth (locus YBR009C, strain hhf1, hits give low values): 1.02
normalized growth (locus YBR023C, strain chs3, hits give low values): 1.04
normalized growth (locus YBR171W, strain sec66, hits give low values): 1.05
normalized growth (locus YBR231C, strain swc5, hits give low values): 1.03
normalized growth (locus YBR279W, strain paf1, hits give low values): 1.03
normalized growth (locus YCL011C, strain gbp2, hits give low values): 1.02
normalized growth (locus YCL016C, strain dcc1, hits give low values): 1.01
normalized growth (locus YCL069W, strain vba3, hits give low values): 1.03
normalized growth (locus YCR088W, strain abp1, hits give low values): 1.04
normalized growth (locus YDL005C, strain med2, hits give low values): 0.246 (active)
normalized growth (locus YDL040C, strain nat1, hits give low values): 1.04
normalized growth (locus YDR001C, strain nth1, hits give low values): 1.03
normalized growth (locus YDR069C, strain doa4, hits give low values): 1.11 [resistant] (active)
normalized growth (locus YDR137W, strain rgp1, hits give low values): 0.871
normalized growth (locus YDR159W, strain sac3, hits give low values): 1.01
normalized growth (locus YDR195W, strain ref2): 1.06
normalized growth (locus YDR297W, strain sur2, hits give low values): 1.04
normalized growth (locus YDR334W, strain swr1, hits give low values): 1.04
normalized growth (locus YDR335W, strain msn5, hits give low values): 1.01
normalized growth (locus YDR392W, strain spt3, hits give low values): 0.966
normalized growth (locus YEL003W, strain gim4, hits give low values): 1.01
normalized growth (locus YEL037C, strain rad23, hits give low values): 1.02
normalized growth (locus YER015W, strain faa2, hits give low values): 1.03
normalized growth (locus YER016W, strain bim1, hits give low values): 1.04
normalized growth (locus YER111C, strain swi4, hits give low values): 1.02
normalized growth (locus YER155C, strain BEM2 (second series), hits give low values): 1.03
normalized growth (locus YFR010W, strain ubp6, hits give low values): 1.06
normalized growth (locus YGL167C, strain pmr1, hits give low values): 1.05
normalized growth (locus YGL173C, strain kem1, hits give low values): 1.03
normalized growth (locus YGL227W, strain vid30, hits give low values): 1.04
normalized growth (locus YGL240W, strain doc1, hits give low values): 0.961
normalized growth (locus YGL253W, strain hxk2, hits give low values): 1.04
normalized growth (locus YHR013C, strain ard1, hits give low values): 1.12
normalized growth (locus YHR027C, strain rpn1, hits give low values): 1.04
normalized growth (locus YHR142W, strain chs7, hits give low values): 1.02
normalized growth (locus YJL092W, strain hpr5, hits give low values): 1.04
normalized growth (locus YJL095W, strain BCK1 (second series), hits give low values): 1.05
normalized growth (locus YJL115W, strain asf1, hits give low values): 1.03
normalized growth (locus YJL129C, strain trk1, hits give low values): 0.972
normalized growth (locus YJL154C, strain vps35, hits give low values): 1.02
normalized growth (locus YJL164C, strain tpk1, hits give low values): 1.02
normalized growth (locus YJL166W, strain qcr8, hits give low values): 1.02
normalized growth (locus YJL187C, strain SWE1, hits give low values): 1.03
normalized growth (locus YKL160W, strain elf1, hits give low values): 1.03
normalized growth (locus YKR026C, strain gcn3, hits give low values): 1.05
normalized growth (locus YKR091W, strain srl3, hits give low values): 1.03
normalized growth (locus YLL001W, strain dnm1, hits give low values): 1.02
normalized growth (locus YLL026W, hits give low values): 1.03
normalized growth (locus YLL041C, strain sdh2, hits give low values): 1.05
normalized growth (locus YLR027C, strain aat2, hits give low values): 1.04
normalized growth (locus YLR221C, strain rsa3, hits give low values): 1.03
normalized growth (locus YLR258W, strain gsy2, hits give low values): 1.02
normalized growth (locus YLR262C, strain YPT6 (second series), hits give low values): 0.938
normalized growth (locus YLR320W, strain mms22, hits give low values): 1.02
normalized growth (locus YLR342W, strain FKS1, hits give low values): 1.04
normalized growth (locus YLR357W, strain rsc2, hits give low values): 1.01
normalized growth (locus YLR370C, strain arc18, hits give low values): 1.04
normalized growth (locus YLR384C, strain iki3, hits give low values): 1.04
normalized growth (locus YML120C, strain ndi1, hits give low values): 1.02
normalized growth (locus YMR058W, strain fet3, hits give low values): 1.01
normalized growth (locus YMR125W, strain sto1, hits give low values): 1.03
normalized growth (locus YMR129W, hits give low values): 1.03
normalized growth (locus YMR205C, strain PFK2, hits give low values): 1.02
normalized growth (locus YMR231W, strain pep5, hits give low values): 1.02
normalized growth (locus YNL071W, strain lat1, hits give low values): 1.05
normalized growth (locus YNL209W, strain ssb2, hits give low values): 1.04
normalized growth (locus YNL248C, strain rpa49, hits give low values): 1.01
normalized growth (locus YNL322C, strain KRE1 (second series), hits give low values): 1.05
normalized growth (locus YNR049C, strain mso1, hits give low values): 1.04
normalized growth (locus YOR001W, strain rrp6, hits give low values): 0.964
normalized growth (locus YOR070C, strain gyp1, hits give low values): 1.03
normalized growth (locus YOR080W, strain dia2, hits give low values): 1.04
normalized growth (locus YOR083W, strain WHI5, hits give low values): 1.02
normalized growth (locus YOR106W, strain vam3, hits give low values): 0.901
normalized growth (locus YOR265W, strain rbl2, hits give low values): 1.02
normalized growth (locus YOR270C, strain vph1, hits give low values): 0.911
normalized growth (locus YOR290C, strain snf2, hits give low values): 0.991
normalized growth (locus YPL051W, strain arl3, hits give low values): 0.992
normalized growth (locus YPL078C, strain atp4, hits give low values): 1.01
normalized growth (locus YPL106C, strain sse1, hits give low values): 1.03
normalized growth (locus YPL240C, strain hsp82, hits give low values): 1.03

— PubChem BioAssay AID1159580 (chemical genetic matrix, 2015)
